33 compounds from PubChem BioAssay (NCATS) can be followed below.

Each structure is given as a SMILES string. Results filed as inconclusive are left out. Active and inactive are the calls of the source. Calls come from the whole dose curve; as a rule, active = well fitted curve in the direction sought with a large enough effect; inconclusive = small, poorly fitted or top-dose-only effect, or another doubt; inactive = no such curve, though single readings can be large; an effect the other way counts as inactive or inconclusive.

Assay [1] is described as follows: qHTS of pediatric cancer cell lines to identify multiple opportunities for drug repurposing: Primary screen for OHS-50 cells (AID 1347103). Note: nearly all actives have a fitted effect of over 40% in size. Note: potency is the fitted concentration of half-maximal effect. The settings on record: OHS-50 osteosarcoma viability, CellTiter-Glo luminescence, 48 h; series mostly up to 57.3 µM. In outline: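 Cells (500-1,000/well) rested 5 h, then received compounds for 48 h; metabolically active cells were measured by CellTiter-Glo luminescence. Final concentrations spanned up to 46 µM (MIPE, 11-point) or 0.59 nM-46 µM (NPC, 8-point) in primary screens, 11-point in follow-ups.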

Assay [2] can be described thus: qHTS of pediatric cancer cell lines to identify multiple opportunities for drug repurposing: Primary screen for RD cells (AID 1347104). Note: nearly all actives have a fitted effect of over 55% in size. Note: potency is the fitted concentration of half-maximal effect. The settings on record: RD rhabdomyosarcoma viability, CellTiter-Glo luminescence, 48 h; series mostly up to 46 µM. The gist of the method: (§1)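 Cells seeded at 500-1,000 cells/well in growth media, rested 5 hours at 37 degrees C, 5% CO2, then dosed; MIPE compounds at 11-point (from 0.78 nM) and NPC at 8-point (from 0.59 nM) final concentrations. Viability by CellTiter-Glo luminescence after 48 hours.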

Assay [3] is described as follows: qHTS of pediatric cancer cell lines to identify multiple opportunities for drug repurposing: Primary screen for control Hh wild type fibroblast cells (AID 1347106).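 Note: a drop in luminescence marks cytotoxicity and a rise apparent proliferation; nearly all actives have a fitted effect of over 55% in size.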 The settings on record: Hh wild-type fibroblast viability, CellTiter-Glo luminescence, 48 h; series mostly up to 46 µM. In outline: (§2)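 Cells (500-1,000/well) in growth media were settled 5 h at 37 degrees C, then given compounds for 48 h. Viability was read as CellTiter-Glo luminescence. Primary runs used MIPE at 11 points (0.78 nM-46 µM) and NPC at 8 points (0.59 nM-46 µM); follow-ups used 11 points.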

A short description of assay [4]: qHTS of pediatric cancer cell lines to identify multiple opportunities for drug repurposing: Primary screen for Rh30 cells (AID 1347107). Note: nearly all actives have a fitted effect of over 75% in size. As to conditions: Rh30 rhabdomyosarcoma viability, CellTiter-Glo luminescence, 48 h; series mostly up to 46 µM. The gist of the method: as §2
Assay [5] in a line: qHTS of pediatric cancer cell lines to identify multiple opportunities for drug repurposing: Primary screen for Rh41 cells (AID 1347108). Note: nearly all actives have a fitted effect of over 70% in size. Note: potency is the fitted concentration of half-maximal effect. As to conditions: Rh41 rhabdomyosarcoma viability, CellTiter-Glo luminescence, 48 h; series mostly up to 46 µM. In outline: as §1
Assay [6] is described as follows: qHTS of pediatric cancer cell lines to identify multiple opportunities for drug repurposing: Primary screen for MG 63 (6-TG R) cells (AID 1347105). Note: nearly all actives have a fitted effect of over 50% in size. Note: potency is the fitted concentration of half-maximal effect. As to conditions: MG 63 (6-TG R) viability, CellTiter-Glo, 48 h; series mostly up to 46 µM. The gist of the method: as §1
A short description of assay [7]: qHTS of pediatric cancer cell lines to identify multiple opportunities for drug repurposing: Confirmatory screen for NB1643 cells (AID 1347109). Note: potency is the fitted concentration of half-maximal effect; nearly all actives have a fitted effect of over 45% in size. The settings on record: NB1643 neuroblastoma cell viability; series mostly up to 45.9 µM. The gist of the method: as §2
Assay [8] in a line: qHTS of pediatric cancer cell lines to identify multiple opportunities for drug repurposing: Confirmatory screen for A673 cells (AID 1347110).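 Note: potency is the fitted concentration of half-maximal effect; cells exposed to compound for 48 h before the viability read; nearly all actives have a fitted effect of over 65% in size.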 As to conditions: A673 Ewing sarcoma cell viability; series mostly up to 45.9 µM. In outline:
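A673 cells seeded at 500-1,000 cells/well, rested 5 h, then dosed; primary MIPE 11-point (0.78 nM to 46 µM), NPC (0.59 nM to 46 µM); confirmatory 11-point. CellTiter-Glo luminescence after 48 h.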

A short description of assay [9]: qHTS of pediatric cancer cell lines to identify multiple opportunities for drug repurposing: Confirmatory screen for SK-N-MC cells (AID 1347111).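 Note: potency is the fitted concentration of half-maximal effect; cells exposed to compound for 48 h before the readout; nearly all actives have a fitted effect of over 70% in size.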 As to conditions: SK-N-MC cell viability; series mostly up to 45.9 µM. In outline:
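Metabolically active cells were quantified by ATP-dependent luminescence (CellTiter-Glo, 15 min at room temperature) following 48 h treatment. Cells had been plated at 500-1,000 per well and settled for 5 h beforehand.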

Assay [10] is described as follows: qHTS of pediatric cancer cell lines to identify multiple opportunities for drug repurposing: Confirmatory screen for BT-12 cells (AID 1347112). Note: potency is the fitted concentration of half-maximal effect; nearly all actives have a fitted effect of over 55% in size. The settings on record: BT-12 rhabdoid tumor cells, viability; series mostly up to 45.9 µM. The gist of the method: as §2

As for `Cc1onc(-c2ccccc2)c1C(=O)Cl`, the Potency entry in assay [1], in assay [2], in [3], in assay [4] and in assay [5] was “inactive” each time.
`CCN1CCN(C(=O)N[C@@H](C(=O)N[C@@H]2C(=O)N3[C@@H]2SC(C)(C)[C@H]3C(=O)O)c2ccccc2)C(=O)C1=O`: the Potency result in [1], in [2], in [3], in assay [4] and in assay [5] was “inactive” throughout.
With `CC(C)(C)C1CCC(CC2=C(O)c3ccccc3C(=O)C2=O)CC1` (stereo not given), in assay [1], the Potency is 3.89 µM (active). The Potency result in assay [3] was “inactive”.
With `CC[N+](CC)(CC)CCOC(=O)C(C1CCCC1)C1CCCC1`, the Potency entry in assay [2], in assay [6], in assay [3] and in [4] was “inactive” in each case.
Turning to `Nc1c2ccccc2nc2ccccc12`, the Potency in assay [1] was 24.6 µM (active); in [2] it was 15 µM (active); in assay [5], 16.8 µM (active); in assay [7] it was 4.14 µM (active); in assay [8], 6.57 µM (active); in assay [9] it was 3.29 µM (active). Besides, in [10], the Potency was 3.69 µM (active).
In the case of `COc1ccc(-n2nc(CCC(=O)N(C)O)cc2-c2ccc(Cl)cc2)cc1`, the Potency in assay [1] was 19.5 µM (active). The Potency result in assay [6], in assay [3] and in assay [4] was “inactive” each time.
Take `CCC1=C[C@@H]2CN(C1)Cc1c([nH]c3ccccc13)[C@@](C(=O)OC)(c1cc3c(cc1OC)N(C)[C@H]1[C@@](O)(C(=O)OC)[C@H](OC(C)=O)[C@]4(CC)C=CCN5CC[C@]31[C@@H]54)C2`: the Potency in assay [1] was 0.0195 µM (active); in [6], 0.0211 µM (active); in assay [7], 0.104 µM (active); in assay [8], 0.0117 µM (active); in assay [9], 0.0185 µM (active); in [10] it was 0.0522 µM (active). The Potency result in assay [4] is “inactive”.
Take `CCOC(=O)N1CCC(Nc2ccc(Cl)cc2N)CC1`: the Potency entry in assay [2], in assay [6], in [3] and in assay [4] was “inactive” each time.
As to `CCCCC/C=C\C/C=C\CCCCCCCC(=O)NC(C)c1ccccc1` (stereo not given), the Potency result in [2], in assay [6], in assay [3] and in [4] was “inactive” throughout.
Take `OCc1cccnc1`: the Potency result in [2], in assay [6], in assay [3] and in [4] was “inactive” in each case.
On to `CCCCCC(=O)O[C@]1(C(C)=O)CC[C@H]2[C@@H]3CCC4=CC(=O)CC[C@]4(C)[C@H]3CC[C@@]21C`, for which the Potency in [1] was 15.5 µM (active). The Potency entry in [6], in assay [3] and in assay [4] was “inactive” throughout.
`CC[C@@H]([C@H](C)O)n1ncn(-c2ccc(N3CCN(c4ccc(OC[C@@H]5CO[C@@](Cn6cncn6)(c6ccc(F)cc6F)C5)cc4)CC3)cc2)c1=O`: the Potency in [1] was 13.8 µM (active). For the same compound, the Potency result in assay [3] and in assay [4] was “inactive” each time.
Regarding `OCc1c[nH]c2ccccc12`, the Potency entry in assay [1], in assay [6], in assay [3] and in [4] was “inactive” in each case.
As to `COC(=O)c1c(Cl)c(Cl)c(C(=O)OC)c(Cl)c1Cl`, the Potency entry in assay [1], in assay [2], in assay [3], in assay [4] and in assay [5] was “inactive” in each case.
In the case of `CCCCCCCCCCCCCCCC[n+]1ccccc1`, the Potency in assay [1] is 2.46 µM (active); in assay [2], 13.3 µM (active); in [5], 11.9 µM (active).
As to `CC(C(O)c1ccccc1)N(C)CCOC(c1ccccc1)c1ccccc1` (stereo not given), the Potency in [1] is 27.6 µM (active). In addition, the Potency result in assay [6], in assay [3], in [4] and in [5] was “inactive” throughout.
For `CC[N+]1(CC)CCC(=C(c2ccccc2)c2ccccc2)C1C` (stereo not given), the Potency result in assay [2], in [6], in assay [3] and in [4] was “inactive” each time.
With `O=C(NO)c1ccccc1`, the Potency entry in assay [1], in assay [6], in [3] and in assay [4] was “inactive” in each case.
In the case of `O=C1Cc2cc(Cl)ccc2N1`, the Potency entry in [1], in assay [2], in [4] and in assay [5] was “inactive” each time.
For the compound `C[C@H]1C[C@H]2[C@@H]3CCC4=CC(=O)C=C[C@]4(C)[C@H]3C(=O)C[C@]2(C)[C@@]1(O)C(=O)CO`, the Potency result in [1], in assay [2], in assay [3], in assay [4] and in assay [5] was “inactive” each time. Further, the Potency in [7] is 2.61 µM (active).
Regarding `O=C1NCCN1CCN1CCC(c2cn(-c3ccc(F)cc3)c3ccc(Cl)cc23)CC1`, the Potency in assay [1] was 11 µM (active); in [2], 26.6 µM (active). Besides, the Potency result in assay [4] was “inactive”.
As for `CC(=O)Oc1ccc(C2(c3ccc(OC(C)=O)cc3)Oc3ccccc3NC2=O)cc1`, the Potency is 12.3 µM (active) in assay [1] and 4.22 µM (active) in assay [6]. For the same compound, the Potency entry in [4] is “inactive”.
Turning to `CN1CCCN(C(c2ccccc2)c2ccc(Cl)cc2)CC1` (stereo not given), the Potency in [1] was 30.9 µM (active). Moreover, the Potency entry in assay [6], in [3] and in assay [4] was “inactive” throughout.
As to `Cc1[nH]cnc1-c1ccc(Cl)cc1`, the Potency entry in assay [1], in assay [2], in assay [4] and in [5] was “inactive” throughout.
As to `Cc1nc(N)nc(N)c1-c1ccc(Cl)c(Cl)c1`, the Potency in assay [1] was 2.76 µM (active); in assay [2], 1.33 µM (active); in assay [8], 1.65 µM (active); in [9] it was 0.147 µM (active). In addition, the Potency result in assay [3], in assay [4] and in assay [5] was “inactive” throughout.
Regarding `CN1CCC(Nc2ncc3ncnc(Nc4ccc(F)c(Cl)c4)c3n2)CC1`, the Potency in [1] is 27.6 µM (active). The Potency entry in assay [6] and in [4] was “inactive” in each case.
Consider `O=C1NC2CCCCN2C12CCN(CCCN1c3ccccc3CCc3ccc(Cl)cc31)CC2` (stereo not given), for which the Potency in assay [1] is 27.6 µM (active). Further, the Potency entry in assay [3] and in assay [4] was “inactive” each time.
Turning to `Cc1nc(C2CCCCC2)c(-c2ccc(S(N)(=O)=O)c(F)c2)o1`, the Potency result in assay [2], in assay [6], in assay [3] and in [4] was “inactive” each time.
As to `Nc1cccc2c(N)cccc12`, the Potency was 31.7 µM (active) in assay [1] and 30.6 µM (active) in assay [5]. The Potency result in assay [6] and in assay [3] was “inactive” each time.
Regarding `Cc1cc(OCCOCC[N+](C)(C)Cc2ccccc2)ccc1C(C)(C)CC(C)(C)C`, the Potency was 4.37 µM (active) in assay [1]; 18.8 µM (active) in [2]; 8.27 µM (active) in assay [7]; 1.04 µM (active) in assay [8]; 2.61 µM (active) in assay [9]; 13.1 µM (active) in assay [10]. Moreover, the Potency result in assay [3] was “inactive”.
As for `CO[C@@H]1[C@@H](OC)[C@H](C)[C@@](O)(CC(=O)O)O[C@H]1[C@H](C)[C@H]1O[C@@]2(CC[C@@](C)([C@H]3CC[C@@](C)([C@@H]4O[C@@H]([C@H]5O[C@](C)(O)[C@H](C)C[C@@H]5C)C[C@@H]4OC4C[C@H](OC)[C@@H](OC)[C@H](C)O4)O3)O2)C[C@H](O)[C@H]1C` (stereo not given in full), the Potency in [1] was 0.389 µM (active); in assay [2], 4.73 µM (active); in assay [7], 0.737 µM (active); in assay [8], 2.61 µM (active); in assay [9] it was 1.31 µM (active); in [10], 0.657 µM (active). Also, the Potency entry in assay [4] is “inactive”.
Turning to `CC(NCCC(c1ccccc1)c1ccccc1)c1ccccc1` (stereo not given), the Potency in [1] was 17.4 µM (active). Also, in assay [3], the Potency entry is “inactive”.
With `CC(C)(C)c1ccc(O)c(O)c1`, in assay [2], the Potency was 8.63 µM (active).
